# In PubChem BioAssay AID2071 (Sanford-Burnham Center for Chemical Genomics, 2009):
# Out of some 280,000 compounds screened, about 1,700 (0.61%) were called active. No stated cut-off is given here; in the data, active means inhibition mostly above about 24% (no sharp cut-off); inactive means mostly below about 32%. The sample as a whole holds a higher share of actives than the screen did.
# Test: NALP1 inflammasome inhibitors in reconstituted yeast, colorimetric, S. cerevisiae, triplicate retest (AID 2071)
# Conditions: S. cerevisiae NALP1/ASC/caspase-1 growth, X-gal OD620, 72 h, stronger effect = higher value
structure (smiles),measurement,setting,value
Cc1ccnc(N2C(=O)c3ccc([N+](=O)[O-])cc3C2=O)c1,inhibition,at 10 µM unless noted,4.8% (inactive)
O=C(NCc1ccccc1)C1=C[C@@H](c2ccc(C(F)(F)F)cc2)C[C@@H](OCc2ccc(CO)cc2)O1,inhibition,at 10 µM unless noted,-7.3% (inactive)
O=C(C1=C[C@H](c2ccc(C(F)(F)F)cc2)C[C@H](OCc2ccc(CO)cc2)O1)N1CCN(Cc2ccccc2)CC1,inhibition,at 10 µM unless noted,26.9% (active)
O=C(C1=C[C@H](C2CC2)C[C@H](OCc2ccc(CO)cc2)O1)N1CCN(Cc2ccccc2)CC1,inhibition,at 10 µM unless noted,-5.8% (inactive)
CCN1C(=NCC(C)C)N[C@@H](CCc2ccccc2)[C@H](C(=O)NCC(C)C)[C@H]1C,inhibition,at 10 µM unless noted,-12.1% (inactive)
CCC(CC)c1nnc(NC(=O)C2CCN(C(=O)c3ccco3)CC2)s1,inhibition,at 10 µM unless noted,-1% (inactive)
CC(=O)N1CCN(CC(C)(C)NS(=O)(=O)c2ccc(C)cc2)CC1,inhibition,at 10 µM unless noted,-1% (inactive)
COc1ccc(NC(=O)c2sc3nc(C)nc(N4CCN(c5ccccn5)CC4)c3c2C)c(OC)c1,inhibition,at 10 µM unless noted,-10.9% (inactive)
CC1(C)CCSC(/C=C/c2ccccc2)=N1,inhibition,at 10 µM,53.2% (active)
same,inhibition,"triplicate retest, at 20 µM",102%
CN(C)CCOC1c2ccccc2-c2ccccc21,inhibition,at 10 µM unless noted,6% (inactive)
CCCCCCCCCCOC(=O)Cn1c(COc2cccc(OC)c2)[n+](C)c2ccccc21,inhibition,at 10 µM unless noted,36.3% (active)
Cc1ccc(OCc2nc3ccccc3n2C)cc1,inhibition,at 10 µM unless noted,33.1% (inactive)
COc1cccc(OCC(=O)Nc2ccccc2C(N)=O)c1,inhibition,at 10 µM unless noted,1.7% (inactive)
CCCCOC(=O)Cn1c(=N)n(CCN(CC)CC)c2ccccc21,inhibition,at 10 µM unless noted,2.6% (inactive)
CCCCCCCCCCOC(=O)Cn1c(COc2ccc(C)cc2)[n+](C)c2ccccc21,inhibition,at 10 µM unless noted,24.8% (active)
CCCCOC(=O)Cn1c(=O)n(CC(=O)OCCCC)c2cc(C)ccc21,inhibition,at 10 µM unless noted,-1% (inactive)
O=C(Nc1cccc([N+](=O)[O-])c1)N1CCc2ccccc2C1,inhibition,at 10 µM unless noted,7.7% (inactive)
Oc1c(Cl)cc(Cl)cc1/C=N/c1ncn[nH]1,inhibition,at 10 µM unless noted,15.3% (inactive)
CC/C(=N\NC(=O)c1c(C)nc2ccccn12)c1ccc(Cl)cc1,inhibition,at 10 µM unless noted,8.5% (inactive)
CCOc1ccc(N(CC(=O)NCCOc2ccccc2OC)S(=O)(=O)c2ccccc2)cc1,inhibition,at 10 µM unless noted,3% (inactive)
CN(C)c1ccc(-c2nnc(-c3cccnc3)o2)cc1,inhibition,at 10 µM unless noted,-3.5% (inactive)
O=C(NCc1cccc(C(F)(F)F)c1)c1cccc(S(=O)(=O)N2CCN(Cc3ccccc3)CC2)c1,inhibition,at 10 µM unless noted,9.8% (inactive)
CCn1c(=O)c(C(=O)NCc2ccc3c(c2)OCO3)c(O)c2ccccc21,inhibition,at 10 µM unless noted,4.6% (inactive)
CC(O)C(NS(=O)(=O)c1ccc(Cl)cc1)C(=O)OCc1cc([N+](=O)[O-])cc2c1OCOC2 (stereo not given),inhibition,at 10 µM unless noted,9.8% (inactive)
CCS(=O)(=O)c1cc([N+](=O)[O-])c(Sc2ccccc2N)s1,inhibition,at 10 µM unless noted,6.4% (inactive)
Nc1ccccc1SCc1cc([N+](=O)[O-])cc2c1OCOC2,inhibition,at 10 µM unless noted,23.8% (active)
O=S(=O)(NC1CC1)c1ccc(F)c(F)c1,inhibition,at 10 µM unless noted,3% (inactive)
CN(C)[C@@H]1C(=O)C(C(N)=O)=C(O)[C@@]2(O)C(=O)C3=C(O)c4c(O)ccc(Cl)c4[C@@H](O)[C@H]3C[C@@H]12,inhibition,at 10 µM unless noted,136% (active)
O=C(N/N=C/c1ccccn1)c1cccc(NC(=O)c2ccc(Cl)cc2)c1,inhibition,at 10 µM unless noted,8.8% (inactive)
S=C(NCCCc1ccccc1)Nc1ccc(Br)cc1,inhibition,at 10 µM unless noted,13% (inactive)
COc1ccc(C(=O)C2CCCN(C(=O)c3ccc(OC)o3)C2)c(C)c1 (stereo not given),inhibition,at 10 µM unless noted,14.5% (inactive)
CC(Sc1nncn1C)C(=O)Nc1cc(C(F)(F)F)ccc1N1CCOCC1 (stereo not given),inhibition,at 10 µM unless noted,6.8% (inactive)
CC(C)CC(=O)Nc1cc(C(F)(F)F)ccc1N1CCOCC1,inhibition,at 10 µM unless noted,39.4% (active)
CCC(=O)Nc1cc(C(F)(F)F)ccc1N1CCCC1,inhibition,at 10 µM unless noted,9% (inactive)
CC(=O)c1ccc(NC(=O)c2cc(-c3cccs3)on2)cc1,inhibition,at 10 µM unless noted,27.2% (inactive)
CN(C)CCCN(C(=O)c1ccc(S(=O)(=O)N2CCCCCC2)cc1)c1nc2ccc(Br)cc2s1,inhibition,at 10 µM unless noted,40.2% (active)
CCN(CC)CCN(C(=O)c1ccc(S(=O)(=O)N2CCOCC2)cc1)c1nc2cc3c(cc2s1)OCCO3,inhibition,at 10 µM unless noted,6.8% (inactive)
CN(C)CCCN(C(=O)c1ccc(S(=O)(=O)N2CCCc3ccccc32)cc1)c1nc2ccc(F)cc2s1,inhibition,at 10 µM unless noted,33.1% (inactive)
O=C(N/N=C/c1ccccc1O)C1CCCC1,inhibition,at 10 µM unless noted,-5.6% (inactive)
COc1ccc(N(C)S(=O)(=O)c2ccc3c(c2)CC(C)N3C(=O)C2CC2)c(OC)c1 (stereo not given),inhibition,at 10 µM unless noted,10.4% (inactive)
O=C(Nc1ccccc1)c1ccc(NC(=O)c2cccs2)cc1,inhibition,at 10 µM unless noted,1.7% (inactive)
O=C(Nc1ccnc(-c2ccncc2)n1)c1cccs1,inhibition,at 10 µM unless noted,37.8% (active)
O=C(Nc1ccc(NC(=O)c2cccs2)cn1)c1ccco1,inhibition,at 10 µM unless noted,-12.5% (inactive)
CN1CCN(NC(=O)Nc2ccc(Br)cc2)CC1,inhibition,at 10 µM unless noted,9.6% (inactive)
COCC(=O)Nc1ccc(Br)cc1,inhibition,at 10 µM unless noted,-1.1% (inactive)
CN1C(CC(=O)Nc2ccc(Br)cc2)c2ccccc2CC1(C)C (stereo not given),inhibition,at 10 µM unless noted,34.1% (active)
CC(C)Sc1ncnc2c1cnn2-c1ccccc1,inhibition,at 10 µM unless noted,13.3% (inactive)
Cc1nonc1NC(=O)c1oc2ccccc2c1C,inhibition,at 10 µM unless noted,15.3% (inactive)
COC(=O)c1cc(C(=O)OC)cc(N2C(=O)CC(N3CCN(c4ccccc4)CC3)C2=O)c1 (stereo not given),inhibition,at 10 µM unless noted,9.3% (inactive)
COC(=O)c1ccccc1SC1CC(=O)N(c2cccc(C)c2)C1=O (stereo not given),inhibition,at 10 µM,74.7% (active)
same,inhibition,"triplicate retest, at 20 µM",89.6%
Cc1cccc(N2C(=O)CC(SC(N)=Nc3ccccc3)C2=O)c1 (stereo not given),inhibition,at 10 µM unless noted,3% (inactive)
CC(=O)c1ccc(N2Cc3ccccc3C2)cc1,inhibition,at 10 µM unless noted,23% (inactive)
COC(=O)c1ccc(NC(=O)CSc2nncn2-c2cccnc2)cc1,inhibition,at 10 µM unless noted,12.6% (inactive)
COc1ccc(/C=C2\SC(=S)N(CCCC(=O)NC3CCCC3)C2=O)cc1OC,inhibition,at 10 µM unless noted,12.9% (inactive)
Cc1nc(-c2ccccc2)sc1C(=O)/C=C/N(C)C,inhibition,at 10 µM unless noted,32.3% (active)
Cc1ccc(SCC(=O)c2sc(-c3ccccc3)nc2C)cc1,inhibition,at 10 µM unless noted,30.2% (inactive)
CN(C)/C=C/C(=O)c1ccccc1F,inhibition,at 10 µM unless noted,27.1% (inactive)
CCCc1cc(=O)oc2c(C)c(OCC(=O)Nc3ccccn3)ccc12,inhibition,at 10 µM unless noted,16.1% (inactive)
COc1cc(/C=C/C(=O)N2CCc3ccccc3C2)cc(OC)c1OC,inhibition,at 10 µM unless noted,10.3% (inactive)
COc1ccc(OC)c(C(=O)NC(CC(N)=O)c2ccc(N3CCC(N4CCCCC4)CC3)c([N+](=O)[O-])c2)c1 (stereo not given),inhibition,at 10 µM unless noted,11.6% (inactive)
Cc1ccc(C)c(S(=O)(=O)n2cnc3ccccc32)c1,inhibition,at 10 µM unless noted,1.1% (inactive)
COc1ccc(S(=O)(=O)n2cnc3ccccc32)c(C)c1,inhibition,at 10 µM unless noted,2.2% (inactive)
Cc1ccc(S(=O)(=O)n2cnc3ccccc32)c(C)c1,inhibition,at 10 µM unless noted,40.9% (active)
CC1CN(C(=O)c2cc(COc3c(F)cccc3F)on2)CCN1C (stereo not given),inhibition,at 10 µM unless noted,-3.5% (inactive)
Cc1ccc(CNC(=O)CCS(=O)(=O)c2ccc3c(c2)CC(C)N3C(=O)C2CC2)o1 (stereo not given),inhibition,at 10 µM unless noted,20.6% (inactive)
O=C(NC(=O)c1ccccc1)NC(=O)c1ccccc1,inhibition,at 10 µM unless noted,-6% (inactive)
O=C(NCC1CCCO1)/C(=C/c1ccc(Cl)cc1)NC(=O)c1ccccc1 (stereo not given),inhibition,at 10 µM unless noted,22.3% (inactive)
N#C/C(=C/c1ccc(Cl)cc1)NC(=O)c1ccccc1,inhibition,at 10 µM unless noted,43.3% (active)
O=C(Nc1ccccc1Cl)NC1(C(=O)N2CCOCC2)CCCCC1,inhibition,at 10 µM unless noted,7.4% (inactive)
CC1CCC2(CC1)NC(=O)N(CC(=O)c1ccc3c(c1)OCO3)C2=O (stereo not given),inhibition,at 10 µM unless noted,9% (inactive)
Cc1occc1C(=O)N/N=C/c1ccc(-c2cccc([N+](=O)[O-])c2)o1,inhibition,at 10 µM unless noted,11.5% (inactive)
CC[C@H]1OC(=O)[C@H](C)[C@@H](O[C@H]2C[C@@](C)(OC)[C@@H](O)[C@H](C)O2)[C@H](C)[C@@H](O[C@@H]2O[C@H](C)C[C@H](N(C)C)[C@H]2O)[C@](C)(O)C[C@@H](C)[C@@H]2N[C@@H](COCCOC)O[C@H]([C@H]2C)[C@]1(C)O,inhibition,at 10 µM unless noted,75.2% (active)
CCn1c(SCc2cccc(C(=O)O)c2)nnc1-c1ccc(Cl)cc1,inhibition,at 10 µM unless noted,7.1% (inactive)
CCN1CCN(CCNC(=O)c2ccc(/C=C3/Sc4ccccc4N(Cc4cccc(C)c4)C3=O)cc2)CC1,inhibition,at 10 µM unless noted,12.2% (inactive)
CCN1/C(=C/c2ccc3ccc(C)cc3[n+]2CC)Sc2ccccc21,inhibition,at 10 µM,87.1% (active)
same,inhibition,"triplicate retest, at 20 µM",107%
CCN1/C(=C\c2ccc3ccccc3[n+]2CC)Sc2cc(C)ccc21,inhibition,at 10 µM,77.1% (active)
same,inhibition,"triplicate retest, at 20 µM",81.9%
CCN1/C(=C/C(=S)Nc2ccccc2)Sc2ccccc21,inhibition,at 10 µM unless noted,27.1% (inactive)
CCCN1CCn2c3c(c4cc(Br)ccc42)CCCC31 (stereo not given),inhibition,at 10 µM unless noted,15.4% (inactive)
CCN(C(=O)CN1C(=O)/C(=C/c2ccc(F)cc2)SC1=S)C1CCS(=O)(=O)C1 (stereo not given),inhibition,at 10 µM unless noted,4.8% (inactive)
COc1ccc(C(=O)N2CCCCC2C(=O)Nc2ccc(-n3nc(C)cc3C)cc2)o1 (stereo not given),inhibition,at 10 µM unless noted,8.7% (inactive)
Cc1snc(SCc2c(F)cccc2Cl)c1C#N,inhibition,at 10 µM unless noted,6.1% (inactive)
CCC(=C/c1sc2ccc3ccccc3c2[n+]1C)/C=C1\Sc2ccc3ccccc3c2N1C,inhibition,at 10 µM unless noted,42.3% (active)
COc1ccc(/C=N/Nc2ccccc2C(=O)O)cc1,inhibition,at 10 µM unless noted,10.9% (inactive)
CCNC(=O)Nc1ccc(S(=O)(=O)Nc2cnc(C)nc2C)cc1,inhibition,at 10 µM unless noted,18.5% (inactive)
CCOc1ccccc1/C=N/Nc1nc2ccccc2o1,inhibition,at 10 µM unless noted,14.3% (inactive)
COc1ccccc1CCNC(=O)C1CCN(C(=O)/C=C/c2ccccc2)CC1,inhibition,at 10 µM unless noted,16.7% (inactive)
